# Assay results published in the supplement of paper PMC10849652.
# About 8,800 targets were measured; listed, in parts, are those with a hit and a random draw of the rest. About 0.5% of all pairs of compound and target were hits.
# Compound: CN1CCN(CCOc2cc(OC3CCOCC3)c3c(Nc4c(Cl)ccc5c4OCO5)ncnc3c2)CC1 [saracatinib]
# Experiment: log2 fold change, soluble protein after heating vs DMSO (PISA); higher = thermal stabilisation; K562 lysate, 10 uM; active = over 0.2 and 3.5 SD of the protein, either way, in both replicates (recomputed)
# Method in brief: (§1)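 Quantification was by TMTpro 16plex LC-MS/MS with equalised channel sums, applied to the supernatant after 21,000xg for 90 min. Samples were crude K562 extract at 1 mg/mL protein in PBS pH 7.4 with 1 mM MgCl2, treated with 10 μM compound for 30 min, heated for 3 min across 48°C-58°C, pooled and brought to 0.5% NP-40 at 4°C. Values are log-two fold changes in thermal stability relative to solvent controls, from duplicates.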
# Chain of UniProt Q9Y6M1 (Q9Y6M1 whole entry, looked up): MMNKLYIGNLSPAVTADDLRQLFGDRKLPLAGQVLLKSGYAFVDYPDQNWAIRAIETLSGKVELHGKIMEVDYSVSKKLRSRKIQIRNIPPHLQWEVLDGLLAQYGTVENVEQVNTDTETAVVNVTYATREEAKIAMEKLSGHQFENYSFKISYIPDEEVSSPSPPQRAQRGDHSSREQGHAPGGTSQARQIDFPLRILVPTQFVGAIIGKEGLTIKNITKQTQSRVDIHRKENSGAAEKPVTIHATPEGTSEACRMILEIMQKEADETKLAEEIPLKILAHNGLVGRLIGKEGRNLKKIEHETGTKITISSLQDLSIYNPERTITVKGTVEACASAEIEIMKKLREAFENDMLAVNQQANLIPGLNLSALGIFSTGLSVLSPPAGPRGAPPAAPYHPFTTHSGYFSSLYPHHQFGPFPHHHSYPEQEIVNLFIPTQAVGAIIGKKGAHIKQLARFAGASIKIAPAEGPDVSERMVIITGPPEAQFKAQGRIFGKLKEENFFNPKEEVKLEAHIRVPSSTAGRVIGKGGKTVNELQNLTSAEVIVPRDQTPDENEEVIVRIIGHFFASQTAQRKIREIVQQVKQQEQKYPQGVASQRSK
# Chain of UniProt P52789 (P52789 whole entry, looked up): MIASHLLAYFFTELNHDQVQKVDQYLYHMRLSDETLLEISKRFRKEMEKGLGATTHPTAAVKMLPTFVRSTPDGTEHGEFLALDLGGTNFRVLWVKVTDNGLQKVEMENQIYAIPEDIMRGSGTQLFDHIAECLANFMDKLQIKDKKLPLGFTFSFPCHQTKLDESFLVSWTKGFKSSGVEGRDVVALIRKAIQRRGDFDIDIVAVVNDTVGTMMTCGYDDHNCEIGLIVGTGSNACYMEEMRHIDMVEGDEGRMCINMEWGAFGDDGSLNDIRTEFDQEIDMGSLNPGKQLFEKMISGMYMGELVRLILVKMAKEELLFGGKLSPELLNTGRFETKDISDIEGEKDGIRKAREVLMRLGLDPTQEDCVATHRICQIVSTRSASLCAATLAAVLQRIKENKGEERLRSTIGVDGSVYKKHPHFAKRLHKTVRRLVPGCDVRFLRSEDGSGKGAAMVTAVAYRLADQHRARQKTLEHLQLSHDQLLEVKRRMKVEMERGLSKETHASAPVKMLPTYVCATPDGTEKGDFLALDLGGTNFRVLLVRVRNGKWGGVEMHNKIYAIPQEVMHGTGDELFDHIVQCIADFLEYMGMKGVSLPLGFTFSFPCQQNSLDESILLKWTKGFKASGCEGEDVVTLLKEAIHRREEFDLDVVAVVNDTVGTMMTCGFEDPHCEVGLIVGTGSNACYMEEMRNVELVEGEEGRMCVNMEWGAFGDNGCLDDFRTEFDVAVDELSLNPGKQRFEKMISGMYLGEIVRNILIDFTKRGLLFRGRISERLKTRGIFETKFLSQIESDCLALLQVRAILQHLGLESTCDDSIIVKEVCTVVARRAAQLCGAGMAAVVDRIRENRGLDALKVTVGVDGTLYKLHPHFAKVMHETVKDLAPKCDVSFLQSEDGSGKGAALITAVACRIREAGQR
# Chain of UniProt P11142 (P11142 whole entry, looked up): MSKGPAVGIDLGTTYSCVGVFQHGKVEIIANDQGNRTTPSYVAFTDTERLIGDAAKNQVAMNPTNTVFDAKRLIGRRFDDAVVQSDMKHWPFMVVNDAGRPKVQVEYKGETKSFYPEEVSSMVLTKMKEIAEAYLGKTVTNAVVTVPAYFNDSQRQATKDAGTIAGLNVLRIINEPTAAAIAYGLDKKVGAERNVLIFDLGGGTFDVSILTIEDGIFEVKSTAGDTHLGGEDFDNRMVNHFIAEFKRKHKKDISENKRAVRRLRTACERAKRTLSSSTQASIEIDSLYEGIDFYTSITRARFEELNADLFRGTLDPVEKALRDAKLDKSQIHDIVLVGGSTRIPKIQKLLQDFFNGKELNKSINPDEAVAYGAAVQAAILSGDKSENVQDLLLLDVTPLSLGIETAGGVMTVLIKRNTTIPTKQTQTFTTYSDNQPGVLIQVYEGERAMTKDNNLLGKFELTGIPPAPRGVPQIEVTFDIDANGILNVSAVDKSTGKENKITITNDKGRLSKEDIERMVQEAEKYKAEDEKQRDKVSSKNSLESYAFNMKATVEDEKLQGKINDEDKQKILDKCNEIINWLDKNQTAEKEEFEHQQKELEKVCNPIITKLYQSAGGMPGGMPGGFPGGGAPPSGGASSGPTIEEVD
# Chain of UniProt Q8N201 (Q8N201 whole entry, looked up): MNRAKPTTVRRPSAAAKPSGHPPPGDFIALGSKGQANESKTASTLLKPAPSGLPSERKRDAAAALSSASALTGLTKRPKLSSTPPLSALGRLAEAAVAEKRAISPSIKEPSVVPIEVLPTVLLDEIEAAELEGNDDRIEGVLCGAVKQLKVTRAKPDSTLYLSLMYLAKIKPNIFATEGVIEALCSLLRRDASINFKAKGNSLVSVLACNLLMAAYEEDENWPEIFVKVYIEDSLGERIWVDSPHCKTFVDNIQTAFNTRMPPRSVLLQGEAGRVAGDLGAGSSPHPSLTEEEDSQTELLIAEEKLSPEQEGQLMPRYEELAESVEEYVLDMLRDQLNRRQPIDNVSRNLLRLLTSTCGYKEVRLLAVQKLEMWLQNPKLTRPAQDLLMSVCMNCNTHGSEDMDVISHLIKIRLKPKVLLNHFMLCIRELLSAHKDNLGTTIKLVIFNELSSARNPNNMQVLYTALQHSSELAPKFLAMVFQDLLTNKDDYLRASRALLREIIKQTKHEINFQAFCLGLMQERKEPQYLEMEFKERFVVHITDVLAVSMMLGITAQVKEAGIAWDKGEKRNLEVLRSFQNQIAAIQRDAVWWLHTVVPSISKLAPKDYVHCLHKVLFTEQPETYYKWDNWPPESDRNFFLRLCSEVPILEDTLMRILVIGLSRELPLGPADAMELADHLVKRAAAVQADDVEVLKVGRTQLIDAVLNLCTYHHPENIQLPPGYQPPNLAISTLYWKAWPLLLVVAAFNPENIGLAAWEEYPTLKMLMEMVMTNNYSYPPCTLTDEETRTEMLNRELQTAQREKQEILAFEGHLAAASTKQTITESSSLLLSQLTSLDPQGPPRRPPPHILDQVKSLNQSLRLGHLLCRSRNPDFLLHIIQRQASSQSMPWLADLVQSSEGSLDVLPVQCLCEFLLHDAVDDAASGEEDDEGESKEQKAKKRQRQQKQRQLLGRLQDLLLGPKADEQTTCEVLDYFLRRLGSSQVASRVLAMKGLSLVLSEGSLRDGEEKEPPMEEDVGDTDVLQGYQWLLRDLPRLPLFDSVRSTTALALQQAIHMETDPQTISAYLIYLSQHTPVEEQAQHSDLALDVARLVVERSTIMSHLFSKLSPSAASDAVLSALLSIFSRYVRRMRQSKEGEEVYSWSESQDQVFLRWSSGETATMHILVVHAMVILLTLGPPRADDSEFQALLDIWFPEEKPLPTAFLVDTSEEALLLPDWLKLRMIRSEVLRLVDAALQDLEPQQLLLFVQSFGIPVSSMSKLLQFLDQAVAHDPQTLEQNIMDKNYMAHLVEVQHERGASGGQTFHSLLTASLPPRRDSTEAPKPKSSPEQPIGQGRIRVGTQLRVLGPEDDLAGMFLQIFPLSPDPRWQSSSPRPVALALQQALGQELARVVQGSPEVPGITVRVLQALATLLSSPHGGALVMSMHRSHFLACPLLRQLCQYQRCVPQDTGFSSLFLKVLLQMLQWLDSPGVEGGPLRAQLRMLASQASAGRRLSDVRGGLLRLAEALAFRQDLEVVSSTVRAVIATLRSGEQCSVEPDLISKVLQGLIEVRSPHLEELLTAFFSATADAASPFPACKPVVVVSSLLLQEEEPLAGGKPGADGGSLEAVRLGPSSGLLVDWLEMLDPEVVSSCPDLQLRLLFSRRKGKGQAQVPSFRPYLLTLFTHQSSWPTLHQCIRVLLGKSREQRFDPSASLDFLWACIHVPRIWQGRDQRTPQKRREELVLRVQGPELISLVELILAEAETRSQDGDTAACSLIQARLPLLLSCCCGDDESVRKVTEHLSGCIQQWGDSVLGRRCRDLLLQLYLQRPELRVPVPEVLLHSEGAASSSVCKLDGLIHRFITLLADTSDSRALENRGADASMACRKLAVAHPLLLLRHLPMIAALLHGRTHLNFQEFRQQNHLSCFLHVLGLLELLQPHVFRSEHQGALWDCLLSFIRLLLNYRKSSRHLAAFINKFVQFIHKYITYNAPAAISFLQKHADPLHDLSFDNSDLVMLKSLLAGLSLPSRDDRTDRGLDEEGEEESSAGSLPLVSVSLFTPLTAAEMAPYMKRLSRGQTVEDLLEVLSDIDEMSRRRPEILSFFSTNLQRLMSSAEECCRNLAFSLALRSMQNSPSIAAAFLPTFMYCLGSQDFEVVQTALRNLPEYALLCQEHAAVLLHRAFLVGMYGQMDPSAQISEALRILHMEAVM
# Chain of UniProt Q9BX10 (Q9BX10 whole entry, looked up): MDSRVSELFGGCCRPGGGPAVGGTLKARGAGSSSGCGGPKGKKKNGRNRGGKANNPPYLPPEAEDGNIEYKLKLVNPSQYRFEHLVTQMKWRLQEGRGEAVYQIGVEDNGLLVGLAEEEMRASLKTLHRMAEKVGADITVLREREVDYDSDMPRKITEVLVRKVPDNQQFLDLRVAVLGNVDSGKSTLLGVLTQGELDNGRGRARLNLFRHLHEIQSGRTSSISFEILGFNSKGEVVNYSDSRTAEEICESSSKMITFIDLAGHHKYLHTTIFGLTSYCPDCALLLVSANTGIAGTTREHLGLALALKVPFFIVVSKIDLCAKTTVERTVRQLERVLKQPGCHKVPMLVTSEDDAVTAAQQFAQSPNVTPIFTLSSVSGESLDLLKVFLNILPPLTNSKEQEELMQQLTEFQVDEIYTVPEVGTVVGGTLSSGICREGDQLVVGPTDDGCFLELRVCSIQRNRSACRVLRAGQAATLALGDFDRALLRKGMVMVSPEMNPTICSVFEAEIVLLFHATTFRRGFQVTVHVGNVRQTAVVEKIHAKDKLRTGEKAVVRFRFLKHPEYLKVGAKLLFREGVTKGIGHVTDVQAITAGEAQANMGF
row,Target,log2 fold change
1,GTF2H4 (UniProt Q92759),0.029 (inactive)
2,GSTZ1 (UniProt G3V4T6),-0.012 (inactive)
3,HDAC2 (UniProt Q92769),0.02 (inactive)
4,HEATR6 (UniProt Q6AI08),-0.007 (inactive)
5,H4C1 (UniProt P62805),-0.094 (inactive)
6,HECTD3 (UniProt Q5T447),0.032 (inactive)
7,KCT2 (UniProt Q8NC54),0.089 (inactive)
8,GPX4 (UniProt P36969),0.02 (inactive)
9,IARS2 (UniProt Q9NSE4),-0.002 (inactive)
10,GTF2H1 (UniProt P32780),0.018 (inactive)
11,GSTM4 (UniProt Q03013),-0.13 (inactive)
12,IMPACT (UniProt Q9P2X3),0.001 (inactive)
13,IGF2BP2 (UniProt Q9Y6M1),0.014 (inactive)
14,GON4L (UniProt Q3T8J9),-0.019 (inactive)
15,HK1 isoform 2 (UniProt P19367),-0.015 (inactive)
16,GTF2I (UniProt P78347),0.014 (inactive)
17,KEAP1 (UniProt Q14145),-0.018 (inactive)
18,ISOC2 (UniProt Q96AB3),-0.047 (inactive)

row,Target,log2 fold change
1,HSD17B10 (UniProt Q99714),-0.022 (inactive)
2,IRAK4 (UniProt Q9NWZ3),0.045 (inactive)
3,IMMT (UniProt Q16891),0.01 (inactive)
4,IARS (UniProt P41252),0.006 (inactive)
5,IMPDH2 (UniProt P12268),-0.001 (inactive)
6,GNE isoform 2 (UniProt Q9Y223),-0.003 (inactive)
7,GTPBP2 (UniProt Q9BX10),0.047 (inactive)
8,HSPB1 (UniProt P04792),0.024 (inactive)
9,INTS1 (UniProt Q8N201),0 (inactive)
10,HSPA8 (UniProt P11142),-0.001 (inactive)
11,HAUS3 (UniProt Q68CZ6),-0.016 (inactive)
12,GRB10 (UniProt Q13322),-0.082 (inactive)
13,HARS (UniProt P12081),-0.021 (inactive)
14,GMIP (UniProt Q9P107),0.007 (inactive)
15,HK2 (UniProt P52789),-0.009 (inactive)
16,IRAK1 (UniProt P51617),-0.016 (inactive)
17,GSTCD (UniProt Q8NEC7),0.034 (inactive)
18,HDAC3 (UniProt O15379),-0.04 (inactive)

# Compound: CN1CCN(c2nc(C3=C(c4c[nH]c5ccccc45)C(=O)NC3=O)c3ccccc3n2)CC1 [sotrastaurin]
# Experiment: as above
# Method in brief: as §1
row,Target,log2 fold change
1,GTF2H4 (UniProt Q92759),0.034 (inactive)
2,GSTZ1 (UniProt G3V4T6),-0.018 (inactive)
3,HDAC2 (UniProt Q92769),-0.024 (inactive)
4,HEATR6 (UniProt Q6AI08),0.064 (inactive)
5,H4C1 (UniProt P62805),-0.059 (inactive)
6,HECTD3 (UniProt Q5T447),0.027 (inactive)
7,KCT2 (UniProt Q8NC54),0.038 (inactive)
8,GPX4 (UniProt P36969),0.012 (inactive)
9,IARS2 (UniProt Q9NSE4),0.003 (inactive)
10,GTF2H1 (UniProt P32780),-0.012 (inactive)
11,GSTM4 (UniProt Q03013),-0.05 (inactive)
12,IMPACT (UniProt Q9P2X3),0.058 (inactive)
13,IGF2BP2 (UniProt Q9Y6M1),0.026 (inactive)
14,GON4L (UniProt Q3T8J9),0.016 (inactive)
15,HK1 isoform 2 (UniProt P19367),0.004 (inactive)
16,GTF2I (UniProt P78347),0.01 (inactive)
17,KEAP1 (UniProt Q14145),0.033 (inactive)
18,ISOC2 (UniProt Q96AB3),0.002 (inactive)

row,Target,log2 fold change
1,HSD17B10 (UniProt Q99714),-0.014 (inactive)
2,IRAK4 (UniProt Q9NWZ3),-0.022 (inactive)
3,IMMT (UniProt Q16891),-0.012 (inactive)
4,IARS (UniProt P41252),0.014 (inactive)
5,IMPDH2 (UniProt P12268),-0.005 (inactive)
6,GNE isoform 2 (UniProt Q9Y223),-0.029 (inactive)
7,GTPBP2 (UniProt Q9BX10),0.043 (inactive)
8,HSPB1 (UniProt P04792),0.005 (inactive)
9,INTS1 (UniProt Q8N201),-0.002 (inactive)
10,HSPA8 (UniProt P11142),0.004 (inactive)
11,HAUS3 (UniProt Q68CZ6),0.01 (inactive)
12,GRB10 (UniProt Q13322),0.028 (inactive)
13,HARS (UniProt P12081),0.009 (inactive)
14,GMIP (UniProt Q9P107),0.034 (inactive)
15,HK2 (UniProt P52789),0.001 (inactive)
16,IRAK1 (UniProt P51617),-0.029 (inactive)
17,GSTCD (UniProt Q8NEC7),0.037 (inactive)
18,HDAC3 (UniProt O15379),-0.006 (inactive)
